# Laboratory results reported in PubChem BioAssay (Tox21).
# Results filed as inconclusive are left out. Values without a mark were called inactive. The call rests on the fitted dose curve; in most records, active means well fitted activation curve with a large enough effect in the repeat runs; inconclusive means weak or mixed curves; inactive means flat fitted curve, though single readings scatter.
# Experiment: A CellTox Green Cytotoxicity Assay to monitor cytotoxicity in HEK293 cells - 32 hour (AID 1224881); further: nearly all actives have a fitted effect of over 40% in size
# Settings: CellTox Green fluorescence; series mostly up to 76.8 µM; cytotoxicity increase: at the top concentration
# Description: National Center for Advancing Translational Sciences [NCATS]
# NIH Chemical Genomics Center [NCGC]
# U.S. Environmental Protection Agency [EPA]
# National Institutes of Environmental Health Sciences [NIEHS]
# National Toxicology Program [NTP]
# Cell-based models are critical for drug discovery. Determining the natural cytotoxic effects resulting from test compounds is an essential research activity. A CellTox Green Cytotoxicity Assay to monitor cytotoxicity in real time of continues cell culture during 40 hours of the compound treatment was used to screen Tox21 10K library compounds in Hek293 cells. CellTox Green Cytotoxicity Assay is a nonlytic, homogeneous, biofluorescent method to measure cytotoxicity in cell culture after experimental manipulation. The assay system uses a proprietary asymmetric cyanine dye that is excluded from viable cells but preferentially stains the dead cell's DNA. […] Viable cells produce no appreciable increases in fluorescence. Therefore, the fluorescence signal produced by the binding interaction with dead cell DNA is proportional to cytotoxicity.
# The mixture of Hek293 cell suspension and reagents were dispensed at 600cells/6 ul/well in 1536-well tissue culture treated black solid bottom plates using a Multidrop dispenser. After the assay plates were incubated at a 37 C/5% CO2 incubator for 5 hours, 23 nL of compounds dissolved in DMSO, positive and negative controls was transferred to the assay plate by a pintool work station. The plates were incubated at 37 C for 40 hours. The fluorescence intensity were measured at 0h, 8h, 16h, 24h, 32h and 40h time points using ViewLux plate reader during compound treatment.
# On the % scale 0 is the no-effect control and ±100 the full control effect.
row,Structure (SMILES),cytotoxicity increase
1,Clc1cc(Cl)cc(Cl)c1,-7.4%
2,CCC(=O)OCc1ccccc1,-0.372%
3,Nc1ccccn1,6.3%
4,CC(C)[C@H]1CC[C@@H](C)CC1=O,0.866%
5,CC1(C)OC[C@@H](COC(=O)CCc2ccc(OC[C@@H](O)CNCCNC(=O)N3CCOCC3)cc2)O1,-2.16% [at 35.3 µM]
6,C=COC(=O)C(C)(CC)CCC(C)C (stereo not given),1.74%
7,CCCc1nn(C)c2c(=O)[nH]c(-c3cc(S(=O)(=O)N4CCN(C)CC4)ccc3OCC)nc12,-24.5% [at 35.3 µM]
8,CC(C)(C)OC(=O)c1cccc(N)c1,9.49%
9,O=C1c2ccccc2C(=O)c2cc(O)ccc21,-43.3%
10,Cc1ncc(COP(=O)(O)O)c(C=O)c1O,-33.6% [at 35.3 µM]
11,COC(=O)Nc1ccc(Cl)c(Cl)c1,-14.9%
12,FB(F)F,-3.58%
13,O=C1CCCCCCCCCCCCCCO1,9.43%
14,COc1ccccc1OCC1CNC(=O)O1 (stereo not given),-0.552% [at 35.3 µM]
15,CN1[C@@H]2CC[C@H]1CC(OC(=O)C(O)c1ccccc1)C2 (stereo not given in full),-9.94% [at 35.3 µM]
16,C[C@H]1[C@H](NC(=O)/C(=N/OC(C)(C)C(=O)O)c2csc(N)n2)C(=O)N1S(=O)(=O)O (stereo in doubt),-1.42% [at 35.3 µM]
17,CO[C@@]1(NC(=O)C(C(=O)O)c2ccc(O)cc2)C(=O)N2C(C(=O)O)=C(CSc3nnnn3C)CO[C@@H]21 (stereo not given in full),-17% [at 35.3 µM]
18,CCCn1cc[n+](C)c1C,-9.21%
19,CN(C)C(=O)Oc1ccc[n+](C)c1,5.57% [at 35.3 µM]
20,CCCCCC(=O)OCCc1ccccc1,8.44%

row,Structure (SMILES),cytotoxicity increase
1,CC[C@H]1OC(=O)[C@H](C)[C@@H](O[C@H]2C[C@@](C)(OC)[C@@H](O)[C@H](C)O2)[C@H](C)[C@@H](O[C@@H]2O[C@H](C)C[C@H](N(C)C)[C@H]2O)[C@](C)(OC)C[C@@H](C)C(=O)[C@H](C)[C@@H](O)[C@]1(C)O,-3.78%
2,CC1=NS(=O)(=O)c2cc(Cl)ccc2N1,-7.85% [at 35.3 µM]
3,c1coc(CNc2ncnc3nc[nH]c23)c1,1.98%
4,Nc1c2c(nc3c1CCC3)CCCC2,3.69% [at 35.3 µM]
5,CN1CC(=O)N/C1=N/C(=O)Nc1cccc(Cl)c1,5.31% [at 35.3 µM]
6,NC(=O)N1c2ccccc2CC(=O)c2ccccc21,-15.8% [at 35.3 µM]
7,CCOC(=O)CCC(=O)OCC,-14.1%
8,CCC(C)(CN(C)C)OC(=O)c1ccccc1 (stereo not given),1.54% [at 35.3 µM]
9,CCCCCCCCCCCCCCC(=O)O,-4.48%
10,CN(C)CCCN(C)CCCN(C)C,-12.2%
11,N[C@@H](CCC(=O)O)C(=O)O,0.0975%
12,CCCCCC(C)N (stereo not given),-11.9% [at 35.3 µM]
13,CCOC(=O)c1cnc2c(cnn2CC)c1NN=C(C)C,29.1% [at 35.3 µM]
14,CN1CCC(=C2c3ccccc3CCc3cccnc32)CC1,-16.4% [at 35.3 µM]
15,CN1CCN(c2cc3c(nn2)Oc2ccccc2N3C)CC1,-14.8% [at 15.8 µM]
16,C=C(C)C(=O)OCCOCCOCCOCCOC(=O)C(=C)C,-13.6%
17,CC(=O)c1cnccn1,24.4%
18,O=C(O)CC(C(=O)O)S(=O)(=O)O (stereo not given),-0.268%
19,CCOC(=O)C(=O)CCCCCCl,-12.3% [at 35.3 µM]
20,CCCCCCCCCCCCSC,-8.02%
